Assay outcomes: PubChem, several laboratories
CF NFkB block: inhibitors of PAF-induced NF-kB signaling, primary screen, cell-based, GFP fluorescence, uHTS; KKLEB NF-kB-GFP reporter, GFP fluorescence overnight; inhibition, % at 5 µM; hit rate 0.86% among 360,000;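 active = at least 50% inhibition at 5 µM, scaled per plate between neutral and stimulator controls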;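 note: PAF is a Pseudomonas aeruginosa culture filtrate used as stimulus; plate controls were PAF-stimulated DMSO wells for no effect and unstimulated DMSO wells for full effect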
KKLEB cytotox: cytotoxicity in KKLEB CF airway cells, primary screen, cytotoxicity control for CF NF-kB inhibitor project, cell-based, uHTS, fluorescence assay plates. activity change (cytotoxicity), % at 5 µM. KKLEB CF airway cells viability, ATPlite luminescence, overnight; hits give low values; cells stimulated with P. aeruginosa culture filtrate. hit rate 0.36% among 360,000;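 active = corrected activity change at or below -50% at 5 µM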
Peg3 promoter: Peg3 promoter-driven luciferase inhibitors, primary screen, cell-based, HeLa, luciferase luminescence; HeLa PEG-Prom luciferase reporter, overnight; inhibition, % at 20 µM; hit rate 1.7% among 360,000; AID 588405, 2011;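 active = inhibition of at least 50% at 20 µM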
MITF TRPM1 inh: inhibitors of MITF-dependent TRPM1 promoter reporter, primary screen, cell-based, SK-MEL-5, single point, luciferase; SK-MEL-5 TRPM1 promoter luciferase, 24 h; hit rate 0.83% among 330,000; AID 488899, 2010; inhibition, % at 12.5 µM;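 active = mean inhibition across replicates of 60% or more, whatever share of single replicates reaches that level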
EBV LMP1 NFkB: EBV LMP1-driven NF-kappaB luciferase reporter inhibitors, primary screen, cell-based, luminescence, single point; LMP1-induced NF-kappaB luciferase reporter cells; inhibition, % at 12.5 µM; hit rate 0.69% among 350,000; AID 504558, 2011; in the data active = inhibition above about 41%;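 note: 0% = neutral control wells and 100% = reference inhibitor control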
Shn3 3UTR inh: reduction of Shn3 3'UTR firefly luciferase signal, primary screen, Schnurri-3 inhibitor project, cell-based, Clone20 osteoblasts, set 2 | Clone20 osteoblast Shn3 3'UTR firefly luciferase, 24 h | inhibition, % at 12.5 µM | hit rate 0.52% among 360,000 | AID 588674, 2011;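 active = mean inhibition of at least 75% with every replicate also reaching 75%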;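 note: 0% = median of neutral control wells and 100% = pilot-screen positive control compound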
An asterisk follows results filed as active; ? = inconclusive; . = no result shown; ! = a repeat was not active. Shown are actives, neighbours in structure and some others; about 2.9% of the full set was active somewhere.

SMILES | CF NFkB block | KKLEB cytotox | Peg3 promoter | MITF TRPM1 inh | EBV LMP1 NFkB | Shn3 3UTR inh
Cc1ccc(NC(=O)c2cc(S(=O)(=O)N3CCCCC3)c[nH]2)cc1Cl | -4.8 | 8.5 | 14.4 | . | . | -7.0
COc1ccccc1Cc1c(-c2ccco2)nc2ccc(C)cn12 | -12.3 | -26.2 | -197.9 | . | . | 6.0
CCN(C(=O)c1cnc(N2CCN(c3ncccn3)CC2)c2ccccc12)c1cccc(Cl)c1 | 9.7 | -5.1 | 21.6 | 15.9 | 16.3 | 33.8
C#CCOc1ccc(CNC[C@H]2O[C@@H](n3ccc(=O)[nH]c3=O)[C@H](O)[C@@H]2O)cc1 | 5.4 | 4.1 | 5.7 | . | . | 1.9
CC(=O)c1c(C)oc2c1C(=O)c1ccccc1C2=O | 86.1* | -26.0 | 42.1 | 78.6* | 4.2 | -4.6
CC(=O)c1ccc(-n2nnnc2SCC(=O)N2CCc3ccccc3C2)cc1 | 2.7 | -15.3 | 8.4 | 0.4 | 49.4* | 8.3
COc1ccc2cc3c(N)nn(C(=O)C4CCC(C(C)(C)C)CC4)c3nc2c1 (stereo not drawn) | 82.2* | -7.3 | 45.1 | . | 75.2* | -3.6
Clc1ccc(-c2nnc(Sc3nc4ccccc4o3)c3ccccc23)cc1 | 42.5 | -17.7 | 25.2 | -22.2 | -15.5 | -23.8
Cc1cc(SCC(=O)N(C)C2CCCCC2)nc2ccccc12 | -7.1 | 15.6 | 0.9 | 8.6 | -4.3 | 3.8
O=c1c(O)c(-c2ccc(O)c(O)c2)oc2cc(O)cc(O)c12 | 26.4 | 1.3 | -35.0 | -20.9 | 89.9* | -195.2
O=c1c2ccccc2ncn1-c1ccc2c(c1)OCCO2 | 3.2 | 7.2 | -59.5 | -40.2 | 0.2 | -22.5
NC(Cc1ccc(Cl)cc1)c1csc(Nc2ccc(-c3ccccc3)nn2)n1 (stereo not drawn) | 9.2 | -13.4 | 99.4* | . | . | 8.8
CCCCS(=O)(=O)/C=C\C1C2C=CC(C2)C1S(=O)(=O)CCCC (stereo not drawn) | -8.8 | 0.4 | 11.9 | -8.2 | -0.6 | 10.0
CNC[C@@H](CC1CCCCC1)NC[C@H](CC(C)C)NCCc1cccc(C(F)(F)F)c1 | 49.6 | -72.0* | 99.4* | 100.3* | -8.0 | 5.9
COc1ccc(CC(N)c2csc(NC(=O)Nc3ccccc3Oc3ccccc3)n2)cc1 (stereo not drawn) | 19.9 | -16.1 | 97.5* | . | . | 14.5
O=C(C[C@@H]1C/C=C\CC[C@@H](Cc2ccc(F)cc2)C(=O)OC[C@@H](Cc2ccccc2)NC1=O)NCCO | -0.2 | 4.0 | 6.5 | 6.1 | -0.6 | 5.2
COc1ccc2[nH]c3c(N4CCC(O)(c5cccc(C(F)(F)F)c5)CC4)ncnc3c2c1 | -16.7 | -8.7 | 56.9* | 34.8 | 29.9 | 24.4
Cc1ccccc1S(=O)(=O)NC(=O)C1(C)CCN1C(=O)Cc1cccs1 (stereo not drawn) | -26.1 | 11.6 | 7.3 | . | . | 10.0
COc1ccc(OC)c(NC(=O)COC(=O)COc2ccc(Nc3ccccc3)cc2)c1 | -3.0 | -0.5 | 2.1 | -3.3 | 69.6* | 4.8
CCN(CC)c1ccc(C(=O)NNC(=O)C2CSC3(C)CCC(=O)N23)cc1 (stereo not drawn) | -5.8 | 11.6 | 2.4 | -7.9 | 6.6 | -9.5
O=C(NC1CCCCC1)C12CC3CC(C1)CC(n1cncn1)(C3)C2 | 5.6 | 2.7 | 12.0 | -3.1 | 77.6* | 12.0
COC(=O)c1ccc(CNC(=O)Cn2cnc3c(OCc4ccccc4)ncnc32)cc1 | -25.4 | 2.4 | 83.8* | 2.6 | -0.3 | 0.2
COc1ncccc1-c1cc2nc(NCCNC(C)=O)n(C)c(=O)c2s1 | -37.4 | 8.0 | -9.6 | . | . | -7.1
COc1cccc(C(=O)Nc2nc(-c3ccc(S(=O)(=O)N4CCOCC4)cc3)cs2)c1 | -5.4 | -13.1 | 68.5* | 21.3 | 37.8 | 6.9
C#CC[N+](C)(C)CCCCCCCCCCCC | 46.4 | -43.1 | 87.3* | 71.7* | 18.3 | 77.4
SMILES | CF NFkB block | KKLEB cytotox | Peg3 promoter | MITF TRPM1 inh | EBV LMP1 NFkB | Shn3 3UTR inh
COC(=O)c1ccccc1NC(=O)CSc1n[nH]c(-c2ccco2)n1 | 4.3 | 1.3 | -2.4 | 14.2 | 0.2 | -5.5
O=S(=O)(NCC1CCCO1)c1cc(Cl)ccc1Cl (stereo not drawn) | -10.9 | 10.5 | -4.4 | -27.9 | 0.1 | 1.4
COc1cccc(C(O)c2nc(-c3ccc(N(C)C)cc3)cs2)c1 (stereo not drawn) | -14.0 | -0.1 | -211.2 | . | . | 48.1
COCCNC(=O)/C(C#N)=C/c1cccc(/C=C(\C#N)C(=O)NCCOC)c1 | 21.2 | 2.3 | 20.2 | 65.3* | 15.5 | 9.0
O=C(NCCCN1CCOCC1)c1ccc2c(c1)N(Cc1ccccc1)C(=O)c1ccccc1S2 | 3.9 | -12.6 | 8.8 | 17.7 | 4.8 | 5.1
CN(C)CCC(c1ccccc1)c1ccccn1 (stereo not drawn) | -2.5 | -1.7 | 10.1 | -11.0 | 56.4*! | -5.0
CCOC(=O)c1cc(-c2ccccc2C)nn1Cc1cc(C)no1 | -13.7 | 18.0 | -165.2 | -67.7 | 58.4* | -61.1
Cc1onc(-c2ccccc2Cl)c1C(=O)N1CCC(C(N)=O)CC1 | 5.7 | -4.4 | -5.4 | -12.7 | -6.8 | -5.1
O=C(O)c1cc2ccccc2c(N=Nc2cccnc2)c1O | 18.4 | -12.3 | 55.2* | ? | 8.8 | -58.6
Cc1ccccc1N=CC1=C(O)c2ccccc2C1=O | -42.6 | -59.6* | 18.7 | 45.6 | 37.8 | 23.7
CN1CCN(C(=O)CCN2C(=O)S/C(=C/c3ccc(Cl)cc3)C2=O)CC1 | 4.7 | 0.4 | -39.1 | 1.7 | -0.4 | -13.9
CC(=O)NNc1nc(-c2ccccc2)c2cc(Cl)ccc2n1 | -25.5 | -2.0 | 1.8 | . | -0.9 | 13.2
COc1ccc(Nc2nc(N)c(C(=O)c3ccc(F)cc3)s2)cc1 | 41.0 | -10.9 | -43.8 | -7.8 | -0.7 | 16.7
CCOC(=O)C(CC)/C(C)=N\NC(=O)c1ccccc1O (stereo not drawn) | -11.1 | -11.5 | 54.0* | 15.4 | -9.9 | -8.6
CCN1CCN(c2ncnc3c2cnn3-c2ccccc2)CC1 | 2.8 | -4.1 | -236.8 | -82.0 | -27.2 | -50.1
COc1ccc(Cl)cc1C(=O)Nc1nc2ccccc2[nH]1 | -31.0 | -51.7* | -11.6 | 53.5 | 17.7 | 7.4
COc1ccc(Nc2nc(N)c(C(=O)c3ccc(OC)cc3)s2)cc1 | 52.9* | -2.0 | -5.1 | -43.6 | -4.9 | -7.3
Cc1ccsc1CNC(=O)C1(C)CCCN1CC(C)C (stereo not drawn) | -9.6 | -0.7 | 6.8 | . | . | -0.2
CCOC(=O)N1CCC(N2C(=O)c3ccccc3C2Nc2cc(Cl)c(OC)cc2OC)CC1 (stereo not drawn) | -1.0 | 4.4 | 13.7 | -8.2 | 75.0* | 20.2
